High-throughput results (PubChem)
Coupling enz: counter-screen for Giardia aldolase inhibitors: coupling enzyme system; activity change, negative = inhibition, % at 58.2 µM, hits read low; hit rate 0.67% among 290,000; coupling enzyme system counterscreen, AmpLite Red fluorescence; in the data active means activity change below about -30%
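Compounds tested against the coupling enzymes alone at 57.5 uM final; readout was AmpLite Red fluorescence (525/598 nm) after 20 min at RT.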
ELG1 DNA repair: blocks ELG1-dependent DNA repair in HEK293T cells | Potency, µM (highest dose often 46.1 µM), most hits filed as inhibitors | AID 504467 | hit rate 2.3% among 330,000 | HEK293T ELG1-luciferase reporter, luminescence, 16 h; DNA damage induced by 5-fluorouridine; further: nearly all actives have a fitted effect of over 55% in size
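Quantitative HTS, concentration-response format. 2,000 cells/well co-treated with 5-fluorouridine and compound, 16 hr in 5% CO2 at 37 °C; ONE-Glo luminescence read after 30 min.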
TSHR antag: blocks TSH signaling through the human TSH receptor | activity change, negative = inhibition, % at 11.5 µM | hit rate 0.2% among 330,000 | P16473 | TSHR-expressing cells, TSH-stimulated cAMP HTRF, 2 h; active compounds read low | AID 504810;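 active means activity change below a set negative limit, meaning inhibition stronger than a set level, cut at about -70% in these data; inconclusive means activity change between two set negative limits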
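Cell-based HTRF cAMP assay; TSHR cells + compound, TSH EC80 (4nM final), 2 h, 37 deg C. Lysis with anti-cAMP cryptate and cAMP-d2, 30 min RT, read 665/620 nm.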
RORg inh: ROR gamma (mouse) transcription inhibition | Drosophila S2 Gal4-RORgamma UAS-luciferase reporter, 20 h | hit rate 5.4% among 310,000 | P51450 | Potency, µM (series often up to 53.6 µM), most hits filed as inhibitors; further: nearly all actives have a fitted effect of over 60% in size
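In this cell-based reporter format, copper sulfate (700 uM final) drives Gal4–ROR gamma fusion expression from a metallothionein promoter in Drosophila Schneider cells; compounds preincubated 1 hr, reporter read after 20 hr at ambient temperature.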
VP16 counter: inhibits Gal4-VP16 luciferase reporter, ROR gamma counter-screen | Drosophila S2 Gal4-VP16 UAS-luciferase, luminescence, 20 h | Potency, µM (titrated, usually from 53.6 µM), most hits filed as inhibitors | hit rate 3.5% among 310,000;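 further: Gal4-VP16 expression switched on by copper sulfate through the metallothionein promoter; nearly all actives have a fitted effect of over 50% in size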
Hits are given with their value; - = inactive; ? = inconclusive; . = no result shown; [ ] = dose if it differs, or a comment. Hits are enriched below; roughly 8% of the tested compounds scored in any of these assays. Unless noted, the call rests on the fitted dose curve; in most records, active means well fitted curve in the direction sought with a large enough effect; inconclusive means small, poorly fitted or top-dose-only effect, or another doubt; inactive means no such curve, though single readings can be large; an effect the other way counts as inactive or inconclusive.

SMILES	Coupling enz	ELG1 DNA repair	TSHR antag	RORg inh	VP16 counter
CC(C)NC(=S)N/N=C/c1ccccc1[N+](=O)[O-]	-	-	-	1.78µM	5.62µM
Cc1cc(Cl)cc(C)c1OCC(=O)N1CCN(c2ncccn2)CC1	.	-	-	.	.
O=C(c1ccco1)[C@@H]1[C@@H]2C(=O)N(c3ccc(Br)cc3)C(=O)[C@@H]2C2c3ccccc3C=CN21 (stereo partly drawn)	-40	-	-	-	-
C=C(C(=O)c1ccccc1)C(c1ccccc1)C(C)C(=O)c1ccccc1 (stereo not drawn)	-	?	-	2.82µM	15.8µM
COC(=O)c1ccc(C(NC(=O)OCc2ccccc2)/C(=C/[C@@H](C)C(=O)NCc2cc(C)n(C)n2)c2cccnc2)cc1 (stereo partly drawn)	-	.	.	-	-
Cc1ccc(S(=O)(=O)/N=C2/C=C(Sc3ncn[nH]3)C(=O)c3ccccc32)cc1	-54.9	16.4µM	-	3.55µM	3.55µM
NCCC[C@@H](CC(=O)N[C@@H]1CCCC[C@H]1C(=O)N[C@H](CC(=O)N[C@@H](CCC(=O)O)CC(=O)O)Cc1c[nH]c2ccccc12)NC(=O)C[C@H](Cc1c[nH]c2ccccc12)NC(=O)[C@@H]1CCCC[C@H]1N	-	.	.	-	-
Cc1ccc(NNC(=O)C(O)(c2cccc(C(F)(F)F)c2)c2cccc(C(F)(F)F)c2)cc1	-	18µM	-	?	?
O=C1C=C(c2cccs2)C[C@H](c2ccccc2)[C@H]1n1nnc([N+](=O)[O-])n1	-	-	-	?	-
COc1cc(/C=C(\C#N)c2nc3c(s2)CCCC3)ccc1O	-	?	-	8.91µM	?
O=C(CNC(=O)c1nc[nH]c1C(=O)NCc1ccccc1)OCc1ccccc1	-	-	-	11.2µM	?
CCOc1ccc(NC(=O)CN(C)C(=O)C(C)N2C(=O)c3ccccc3C2=O)cc1OCC (stereo not drawn)	.	-	-	.	.
CN1CCN(c2ccccc2NC(=O)c2ccc(-c3ccc(Br)cc3)o2)CC1	.	?	-	-	-
CC1CCN(S(=O)(=O)c2ccc(C(=O)Nc3nnc(-c4ccccn4)o3)cc2)CC1	-	?	-	-	-
O=C(Nc1ccccc1C(=O)N/N=C/c1ccco1)c1ccc(Cl)cc1	-	-	-	2.8µM	4µM
O=C(O)CCNc1ccc2c(c1)OCCO2	-41.4	-	-	-	-
O=[N+]([O-])c1ccc(Cl)c(C[n+]2cccc3ccccc32)c1	-	-	-	-	-
COCC(=O)N1CCC2(CCCN(Cc3ccccc3OC)C2)CC1	-	.	.	-	-
COc1ccc(CNC(=O)CCSCc2cccc(F)c2)cc1	-	-	-	-	-
COc1ccccc1Cn1nnc2c(=O)[nH]c(C3CCN(C(=O)c4ccc(F)cc4)CC3)nc21	-	?	-	-	-
O=C1N=C(N2CCN(c3cccc4ccccc34)CC2)S/C1=C/c1cccs1	-	8.2µM	-	-	-
O=C(CNC(=O)c1ccco1)N/N=C/c1cc(Br)ccc1O	-	?	-	8.9µM	11µM
COc1ccc(-c2cc(-c3c(O)c(OC)c4occc4c3OC)[nH]n2)cc1OC	-	25.9µM	-	7.94µM	8.91µM
CCN1C(=O)/C(=C2/C=Cc3cc(C)ccc3N2CC)N(C)C1=S	-	-	-	13µM	?
O=C(CCCCCn1c(=S)[nH]c2ccc(N3CCOCC3)cc2c1=O)NCc1cccc(Cl)c1	-	?	-	10µM	-
SMILES	Coupling enz	ELG1 DNA repair	TSHR antag	RORg inh	VP16 counter
CCNC(=S)N(CCc1ccccc1C)Cc1cc2cc(OC)c(OC)cc2[nH]c1=O	-	9.2µM	-	-	-
CCCCn1nc(C(=O)NC2CCCCCC2)c2ccccc2c1=O	.	18.3µM	-	.	.
CCOC(=O)/C(O)=C(\C#N)c1nc2ccccc2[nH]1	-	-	-	?	-
CN1CC(=O)N/C1=N/C(=O)Nc1cccc(Cl)c1	-	.	-	?	-
O=C(NCCS(=O)(=O)N1CCN(c2ccccc2)CC1)C1CC(=O)N(c2ccccc2)C1 (stereo not drawn)	-	-	-135	-	-
COc1ccc(C(=O)NNC(=O)COc2ccc(Cl)cc2)c(OC)c1	-	-	-	-	-
Cc1ccc(NC(=S)NC(=O)C2CC2)c(C)c1	.	?	-	5µM	7.1µM
O=C(Nc1ccc(Oc2ccccc2)cc1)C1CCN(c2c3c(nc4ncnn24)CCC3)CC1	-	16µM	-	?	?
Cc1cc(C)cc(-n2ncc3c2CCCC3NC(=O)c2cc(C)n(C)n2)c1 (stereo not drawn)	-	-	-	-	-
O=C1C(=C(O)c2ccccc2)C(=O)c2ccccc21	-	?	-	?	-
CCC(=O)N1CCN(c2ccc(NC(=S)NC(=O)c3cc4ccccc4o3)cc2)CC1	.	?	-	13µM	4µM
CCCCNC(=O)Nc1ccccc1CC	-	-	-	-	-
C/C(=N\NC(=S)NCc1ccccc1)c1ccco1	-	?	-	1.78µM	7.08µM
CC(Oc1cccc([N+](=O)[O-])c1)C(=O)NCCC1=CCCCC1 (stereo not drawn)	.	-	-	.	.
Cc1ccccc1NC(=O)C1CCN(c2cc(-c3ccccc3)nc3ncnn23)CC1	-	15µM	-	-	-
N#Cc1ccc(CN2CCC3(CC2)CCN(C(=O)c2cc(C(F)(F)F)cc(C(F)(F)F)c2)CC3)cc1	-	.	.	-	-
CCN(CC)S(=O)(=O)c1cc(NC(=O)C(=O)c2c(-c3ccccc3)cc3ccccn23)ccc1C	-	16.4µM	-	-	-
Cc1ccc(C(=O)CN2/C(=C(\O)c3ccccc3)C(=O)c3ccccc3S2(=O)=O)c(C)c1	-	-	-	13µM	?
O=C(NNC(=S)NC(=O)c1ccccc1[N+](=O)[O-])c1ccccc1[N+](=O)[O-]	-	-	-	-	-
CCCCN1C(=S)NC[C@@H]1Cc1ccccc1	-	-	-	1.78µM	7.94µM
Cc1ccc(CCN2CC(C(=O)NCCN(C)C)CC2=O)cc1 (stereo not drawn)	-	-	-	-	-
O=[N+]([O-])c1cc2c(cc1/C=N/Nc1nc(Nc3ccccc3)nc(N3CCCCC3)n1)OCO2	-	-	-	3.16µM	-
CCCCCCCCCC(=O)NC(CN1CCOCC1)[C@H](O)c1ccccc1 (stereo partly drawn)	.	.	-	.	.
O=C(Nc1ccc(N2CCCC2)cc1)c1cc2ccccc2o1	-	?	-	.	.
CN(C)[C@@H]1C(=O)C(C(=O)NCN2CCCC2)=C(O)[C@@]2(O)C(=O)C3=C(O)c4c(O)cccc4[C@@](C)(O)C3CC12 (stereo partly drawn)	-39.4	-	-	-	-
CC1CCC2C(=O)OC(Cc3ccccc3)CN2C1c1ccc(Br)cc1 (stereo not drawn)	-	.	.	-[10 µM]	-[10 µM]
CC(C)NC(=O)N1CCC2(CC1)CCN(S(C)(=O)=O)CC2	-	.	.	-	-
CCc1ccc2oc(-c3cc(N=Cc4cccc(OC)c4O)ccc3O)nc2c1	-	?	-	11µM	?
COC(=O)c1cc(O)cc(OC)c1Oc1cc(C)cc(O)c1C(=O)O	-	?	-	-	7.1µM
O=C(O)c1ccc(S(=O)(=O)N(Cc2ccccc2)Cc2ccccc2)cc1	-	-	?	-	-
